GPR151 activ – activators of human GPR151; Q8TDV0; PathHunter beta-arrestin GPR151 cells, luminescence; AID 1508602; activation, % at 11.2 µM; 1% of 650,000 active; in the data active means activation above about 4.9%
Target sequence (Q8TDV0 whole entry, looked up): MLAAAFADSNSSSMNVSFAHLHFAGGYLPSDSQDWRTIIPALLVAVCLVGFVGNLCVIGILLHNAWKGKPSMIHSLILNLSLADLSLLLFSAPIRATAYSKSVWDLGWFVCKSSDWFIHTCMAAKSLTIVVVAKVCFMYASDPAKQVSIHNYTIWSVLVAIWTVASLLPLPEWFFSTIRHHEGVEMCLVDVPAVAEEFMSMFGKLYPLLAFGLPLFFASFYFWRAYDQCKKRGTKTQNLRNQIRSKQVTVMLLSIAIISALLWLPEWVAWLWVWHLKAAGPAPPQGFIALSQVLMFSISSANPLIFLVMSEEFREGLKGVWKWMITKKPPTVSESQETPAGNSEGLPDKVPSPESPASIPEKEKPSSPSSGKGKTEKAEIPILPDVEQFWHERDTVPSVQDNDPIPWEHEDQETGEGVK
FBW7 act – human FBW7 E3 ligase activation, primary screen | AID 1259310 | Q969H0 | AlphaScreen FBW7–phospho-cyclin E peptide binding, activator screen | 0.13% of 650,000 active | normalized activity (activation), % at 26.1 µM; in the data active means normalized activity above about 1.9%;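 further: purified mutant Fbw7 with reduced substrate affinity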
TEAD-YAP block – TEAD-YAP interaction inhibition; HEK-TIYL cells, TEAD-Gal4/YAP UAS-luciferase luminescence; inhibition, % at 9.12 µM; 1.4% of 640,000 active; in the data active means inhibition above about 32%
MITF inh – human MITF inhibition, primary screen | 0.91% of 650,000 active | inhibition, % at 2.6 µM | AlphaScreen MITF homodimerization, bead proximity signal; in the data active means inhibition above about 50%
Each line names hits and unclear results; the compound was inactive in the other large screens. In the library only some 3.5% were active in any assay of this set; here they are far more common.

Cc1ccnc(NC(c2cccnc2)c2ccc3cccnc3c2O)c1 (stereo unspecified)	MITF inh 66
CCNC(=O)NC(=O)C(C)OC(=O)c1cccc(C)c1C (stereo unspecified)	none
COc1cc(C=O)ccc1OCCN1CCOCC1	TEAD-YAP block 40.1
CCOc1cc(S(=O)(=O)NCc2ccncc2)ccc1Cl	TEAD-YAP block 52
COc1ccc(-n2nc(C(=O)NCC(=O)Nc3ccc(OC)c(OC)c3)c3ccccc3c2=O)cc1	none
COc1cc(OC)c(OC)cc1CN1CCN(Cc2ccccc2Br)CC1	none
O=C(COc1ccc(Oc2ccccc2)cc1)NCc1cn2ccccc2n1	TEAD-YAP block 55
CCCCn1nc(CC(=O)N2C3CCC2CC(O)(c2ccncc2)C3)c2ccccc2c1=O (stereo unspecified)	none
CC(=O)N1CCc2c(sc(NC(=O)c3ccc(S(=O)(=O)N(CC(C)C)CC(C)C)cc3)c2C(N)=O)C1	none
O=C(CSc1nc(-c2ccco2)cc(C(F)(F)F)n1)Nc1cccnc1	TEAD-YAP block 48
CC(=O)c1ccc2c(c1)C1C=CCC1C(c1ccc(C(=O)O)cc1)N2 (stereo unspecified)	MITF inh 67
Nc1nonc1-n1nnc(C(=O)N/N=C/c2cccc(O)c2)c1-c1cccc([N+](=O)[O-])c1	none
COCCOC(=O)c1c(C)oc2ccc(OCC(=O)O)cc12	none
Cc1noc(C)c1COC(=O)Cc1coc2cc3c(cc12)CCC3	none
O=[N+]([O-])c1cccc(CN2CCCCCCC2)c1	none
CCOC(=O)C(C)Sc1nnc(NC(=O)c2cc(OC)c(OC)cc2[N+](=O)[O-])s1 (stereo unspecified)	none
C=CCNCCOCCOc1ccccc1C(C)CC (stereo unspecified)	none
NC(=O)c1cc(F)ccc1Nc1ccnc(Nc2ccc(N3CCOCC3)cc2)c1	none
Cc1nn(CC(=O)Nc2ccc(Oc3ccc(Cl)cc3)cc2)c(C)c1[N+](=O)[O-]	none
Cc1nc2ncccn2c1-c1csc(Nc2ccc(N(C)C)cc2)n1	TEAD-YAP block 52
COc1ccccc1N1CCN(CCCCCCN)CC1	none
Cc1ccn2cc(C(=O)Nc3cccc(F)c3)nc2c1	TEAD-YAP block 58.0
Cc1nc(NC2CC2)cc(-c2ccccc2F)n1	none
O=C1CCCN1CCCNc1nc(-c2ccc(N3CCOCC3)nc2)nc2c1ncn2-c1ccsc1	TEAD-YAP block 48
CN1C(=O)C(C)(C)COc2cc(NC(=O)Nc3ccc4c(c3)OCO4)ccc21	none
O=C(c1ccccc1-c1nc(-c2ccc(Cl)cc2)no1)N1CCOCC1	none
CC(=O)Oc1ccc2cc(NC(=O)c3ccc(C)cc3)c(=O)oc2c1	TEAD-YAP block 52
CCCOc1ccc(-c2ccc(-c3nc(-c4ccccn4)no3)cc2)cc1	none
CCOC(=O)C1(CC)CC(C)(C(=O)C[n+]2cccc(Br)c2)OC1=O (stereo unspecified)	none
O=C(CCN1C(=O)COc2ccccc21)NCCN1CCCC1	none
c1ccc(-c2nc3cccnc3nc2N2CCOCC2)cc1	none
O=C(NCc1ccccc1)c1ccc2cncc(-c3ccccc3)c2n1	TEAD-YAP block 66, MITF inh 60
COc1ccccc1N1CCN(C(=O)c2cccc(Br)c2)CC1	TEAD-YAP block 36
O=c1cc2oc3cc(O)c(O)cc3c(-c3ccc([N+](=O)[O-])cc3)c-2cc1O	MITF inh 97
Cc1cc(-c2cncc(-c3cccc(C(=O)NCCO)c3)n2)cc(C)c1O	none
N=c1nc2n(c3ccccc13)Cc1ccccc1-2	TEAD-YAP block 71
COc1cc(/C=N\Nc2ccc([N+](=O)[O-])cn2)c(Br)cc1O	FBW7 act 20
Cc1cc(C)c(C#N)c(SCC(=O)Nc2nccs2)n1	none
CCOc1ccc(-c2c3cc(O)c(=O)cc-3oc3cc(O)c(O)cc23)cc1	MITF inh 111
COc1cc(NC(=O)c2cncc(-n3cc(NC(=O)Cc4ccccc4)cn3)c2)ccc1N1CCOCC1	none
O=Cc1cc(Cl)ccc1OCCOc1ccccc1	none
CCc1c(-c2ccccc2)n(CC(O)c2ccccc2)c2nc3c(c(=O)n(C)c(=O)n3C)n12 (stereo unspecified)	TEAD-YAP block 38.9
CCCCCOc1ccc(N/C(N)=N/c2nc(C)cc(C)n2)cc1	TEAD-YAP block 37
Cc1cc(-c2cccc3[nH]c(C(F)(F)F)nc23)nn1C(=O)c1cccnc1	TEAD-YAP block 63
Oc1c(C(c2ccc(Br)cc2)N2CCOCC2)ccc2cccnc12 (stereo unspecified)	TEAD-YAP block 73
Cc1nc(C)n(-c2ccc(Nc3nccc(-c4cncc(N5CCOCC5)c4)n3)cc2)n1	none
Cc1ccc(/C=C2/SC(=Nc3cccc(C)c3)NC2=O)cc1	none
Cc1ccc(SCC(=O)NC2CC2)cc1	none
NC1=NC(=O)/C(=C\c2ccc([N+](=O)[O-])o2)S1	MITF inh 80
Cc1ccc(-c2nc(-c3ccccn3)no2)cc1Cl	TEAD-YAP block 84
O=C(CCCCCn1c(=S)[nH]c2ccccc2c1=O)N1CCN(c2ccccn2)CC1	none
Cc1cccc(C(=O)OCC(=O)c2cc(C)n(Cc3ccco3)c2C)c1	none
O=C(COC(=O)c1ccc2ccccc2n1)c1ccccc1	none
O=C(NC1CCN(C(=S)Nc2ccccc2Cl)CC1)c1ccco1	none
COc1cccc(NC(=O)CSc2nc(NC3CCCCC3)c3ccccc3n2)c1	TEAD-YAP block 44
COc1ccc(-c2nc(NCCCN3CCCC3=O)c3ncn(-c4ccsc4)c3n2)cn1	TEAD-YAP block 49
CNC(=O)Cc1nc2ccccc2n1CC(=O)NCCc1ccccc1	none
CCOc1ccccc1C1CC(=O)Nc2cc(C)c(C)cc21 (stereo unspecified)	TEAD-YAP block 41
Cc1ccccc1OCc1nc(N(C)CCN(C)C)c2cc(-c3cn[nH]c3)ccc2n1	none
CCOC(=O)c1c(C)oc2c1c1c(c3ccccc32)OCN(CCC2=CCCCC2)C1	none
CCOc1cc(Br)c(CCl)cc1OCC	none
Cn1cnnc1Sc1ccc([N+](=O)[O-])c2cnccc12	none
Cc1ccc(N/C(=N/S(=O)(=O)c2ccccc2)c2ccccc2)cc1	TEAD-YAP block 44
CC(C)NC(=O)CCSc1ccc(Cl)cc1	none
CN1CCN(C(=O)c2ccc(-c3nc(NCc4nc5ccccc5[nH]4)c4ncn(-c5ccsc5)c4n3)cc2)CC1	TEAD-YAP block 59
Cc1cccc(-n2ncc3c(N(CC(C)C)CC(C)C)ncnc32)c1	none
COc1cc([N+](=O)[O-])cc(/C=N/NC(=O)c2ccccc2O)c1O	MITF inh 79
Cc1cc(Br)cc(/C=N\NC(=O)c2ccc(N)cc2)c1O	TEAD-YAP block 65.5

Screens (PubChem BioAssay)
